# Assay outcomes as filed in PubChem BioAssay.
# Most compounds without a hit are left out; they make up all but 9.4% or so of the library.
# NPC1 prom act: qHTS Assay for NPC1 Promoter Activators. Huh7 NPC1 promoter luciferase reporter, 24 h. Potency, µM (titrated, usually from 9.22 µM), for inactives: top-dose activation, most hits filed as activators. 320,000 compounds, 2.4% hits. AID 485313, 2010; further: % of control where 0% means no effect; nearly all actives have a fitted effect of over 60% in size
#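 Huh7 cells stably carrying NPC1 promoter–luciferase, plated in Opti-MEM with 10% FBS for 2 h, were exposed to compound in DMSO for 24 h at 37 °C; luciferase reagent was added for 10 min and luminescence read.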
# SMN2 splice enh: qHTS Assay for Enhancers of SMN2 Splice Variant Expression | Potency, µM (top dose mostly 46.1 µM), without a hit: at the top dose activity change, positive = activation, most hits filed as activators | 210,000 compounds, 2.8% hits | AID 1458, 2008 | HEK293 SMN2-luciferase splicing reporter, luminescence, 30-36 h; further: % of control where 0% means no effect; nearly all actives have a fitted effect of over 55% in size
#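 qHTS luciferase splicing reporter: luminescence rises when SMN2 exon 7 is included in transfected HEK293 cells. Compound exposure lasted 30-36 h at 37C, with 4.5 mM final sodium butyrate as control, followed by a ONE-Glo read.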
# FLuc modulator: qHTS profiling assay for firefly luciferase inhibitor/activator using purifed enzyme and Km concentrations of substrates (counterscreen for miR-21 project) | Luciferin 4-monooxygenase (Photinus pyralis), P08659 | purified FLuc, Km substrates, luminescence inhibition | Potency, µM (highest dose often 57.5 µM), for inactives: at the highest dose activity change, negative = inhibition, usual class: inhibitors | 360,000 compounds, 6.9% hits;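 further: plate controls were vehicle for no effect and reference inhibitor for full effect; nearly all actives have a fitted effect of over 55% in size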
# Target sequence (P08659 whole entry, looked up): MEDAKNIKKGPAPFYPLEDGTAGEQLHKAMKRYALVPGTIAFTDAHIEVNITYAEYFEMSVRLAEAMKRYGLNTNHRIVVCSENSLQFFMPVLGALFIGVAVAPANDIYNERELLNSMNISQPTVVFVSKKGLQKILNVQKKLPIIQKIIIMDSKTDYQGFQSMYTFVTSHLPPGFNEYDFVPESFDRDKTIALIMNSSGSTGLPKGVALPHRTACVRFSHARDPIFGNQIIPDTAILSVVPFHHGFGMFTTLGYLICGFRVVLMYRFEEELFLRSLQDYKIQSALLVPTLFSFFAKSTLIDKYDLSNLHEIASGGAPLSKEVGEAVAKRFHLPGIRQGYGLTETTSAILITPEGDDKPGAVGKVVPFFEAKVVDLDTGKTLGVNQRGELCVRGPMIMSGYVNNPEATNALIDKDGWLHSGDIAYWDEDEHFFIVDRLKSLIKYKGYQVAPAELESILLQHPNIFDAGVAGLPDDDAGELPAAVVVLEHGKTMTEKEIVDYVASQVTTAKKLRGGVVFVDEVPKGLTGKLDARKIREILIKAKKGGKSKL
#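 Purified P. pyralis luciferase (10nM final) with 10uM D-luciferin and 10uM ATP (Km levels) in 50mM Tris acetate pH 7.5, 10mM Mg acetate, 0.01% Tween-20, 0.05% BSA; qHTS 6-point titration, ~60 µM downward; luminescence read.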
# Rab9 prom act: qHTS Assay for Rab9 Promoter Activators | Huh7 Rab9 promoter-luciferase reporter, luminescence, 24 h | Potency, µM (top dose mostly 9.22 µM), for the others: top-dose activation, negative = inhibition, most hits filed as activators | 320,000 compounds, 2.8% hits | AID 485297, 2010; further: % of control where 0% means no effect; nearly all actives have a fitted effect of over 60% in size
#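 Cells were plated at 1500 per well in reduced-serum medium with 10% FBS and left 2 h. Compound in DMSO was then added for 24 h at 37 °C. Reporter signal was read by luminescence after 10 min with luciferase detection reagent.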
# ELG1 repair inh: qHTS screen for small molecules that inhibit ELG1-dependent DNA repair in human embryonic kidney (HEK293T) cells expressing luciferase-tagged ELG1. Potency, µM (doses to about 46.1 µM), inactives show top-dose activity change, negative = inhibition, usual class: inhibitors. HEK293T ELG1-luciferase reporter, luminescence, 16 h; DNA damage induced by 5-fluorouridine. 330,000 compounds, 2.3% hits; further: on the % scale 0 is the no-effect control and ±100 the full control effect; nearly all actives have a fitted effect of over 55% in size
#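 5-Fluorouridine DNA damage + compound/DMSO, 2,000 cells/well, 16 h, 37 °C/5% CO2. ONE-Glo, 30 min RT, luminescence. Readout = decrease in reporter signal.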
# ELG1 genotox: qHTS screen for small molecules that induce genotoxicity in human embryonic kidney (HEK293T) cells expressing luciferase-tagged ELG1. HEK293T ELG1-luciferase reporter, luminescence, 16 h. Potency, µM (top dose mostly 46 µM), inactives show top-dose activity change, positive = activation, hits mostly activators. 330,000 compounds, 1.3% hits. AID 504466, 2011; further: % of control where 0% means no effect; nearly all actives have a fitted effect of over 60% in size
#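 HEK293T cells expressing luciferase-tagged ELG1 were treated with compound or DMSO for 16 hr at 37°C. Luciferase activity was then read after 30 min with ONE-Glo at room temperature; rising signal flags genetic stress.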
# The depositor's hits bear a star; ? = inconclusive; nt = not tested or not shown; [ ] = remark or other dose. The call rests on the fitted dose curve; in most records, active means well fitted curve in the direction sought with a large enough effect; inconclusive means small, poorly fitted or top-dose-only effect, or another doubt; inactive means no such curve, though single readings can be large; an effect the other way counts as inactive or inconclusive. Potency means the concentration at half of the fitted maximal effect.
SMILES,NPC1 prom act,SMN2 splice enh,FLuc modulator,Rab9 prom act,ELG1 repair inh,ELG1 genotox
COC(=O)c1ccc(NC(=O)Cn2ccn3nc(-c4ccc(OC)cc4)cc3c2=O)cc1,nt,nt,3.0%,nt,nt,nt
COc1ccc(CNc2nc3ccccc3n2C(C)C)c(O)c1,-5.5%,nt,?,3.6%,-3.8%,-6.4%
Cc1ccccc1C(=O)NC(C(=O)Nc1nc2c(s1)CCCC2)C(C)C (configuration not stated),1.6%,15.0%,-10.1%,-9.2%,20.6µM*,0.4%
O=C(Nc1cc(Cl)ccc1Cl)c1ccco1,-1.6%,nt,-1.2%,2.5%,?,2.6%
CCc1ccc(C(=O)COC(=O)c2ccccc2OC)cc1,2.24µM*,nt,0.477µM*,3.16µM*,19.6%,?
Cc1ccc(C(=O)Nc2ccc3c(c2)CCC3)o1,3.16µM*,4.47µM*,4.26µM*,2.82µM*,?,3.26µM*
Cc1cc[n+](C(C)C(=O)c2ccc(-c3ccccc3)cc2)cc1 (configuration not stated),-16.4%,-80.7%,-1.2%,-18.8%,2.06µM*,-7.0%
CC(C)(C)OC(=O)C[C@H]1C/C=C\C[C@@H](CC(=O)N[C@H](CO)Cc2ccccc2)C(=O)N2CCC[C@H]2COC1=O,nt,nt,nt,nt,?,-1.2%
O=C(NCc1ccccc1F)c1ccc2ccccc2n1,3.3%,nt,-14.9%,-0.2%,15.4%,3.7%
CCCC(C)NC(=O)CN(Cc1ccco1)S(=O)(=O)c1ccccc1 (configuration not stated),-3.9%,nt,2.6%,-4.0%,17.4%,-0.9%
O=C(Oc1ccc(-c2ccccc2)cc1)N1CCOCC1,2.82µM*,?,21.3µM*,2µM*,?,?
COc1cccc(NC(=O)c2oc3ccccc3c2NC(=O)c2ccc(OC(C)C)cc2)c1,nt,9.6%,2.69µM*,nt,nt,nt
COc1ccc(/C=C/C(=O)Nc2cccnc2Cl)cc1,2µM*,nt,5.36µM*,2.51µM*,?,9.2µM*
CC(=O)Nc1ccc(C(=O)NCC(=O)OCc2c(F)cccc2Cl)cc1,-0.9%,?,19µM*,-4.3%,?,3.1%
Cn1c(C(=O)NCCc2c[nH]c3ccccc23)cc2sccc21,?,25.1%,12µM*,?,?,14.6µM*
Cc1cc(C(=O)Nc2ccc([N+](=O)[O-])cn2)cs1,2.51µM*,nt,10.7µM*,3.55µM*,?,9.2µM*
C[C@H]1CC2[C@@H]3CCC4=CC(=O)C=C[C@]4(C)[C@@]3(F)[C@@H](O)C[C@]2(C)[C@@]1(O)C(=O)CO (some centres not stated),nt,6.3%,nt,nt,nt,nt
Cc1cc(NC(=O)c2ccc(Br)cc2)nc(C)n1,-0.2%,nt,?,-2.9%,16.5%,-0.1%
Cc1ccc(Cn2c(SCC(=O)C(C)(C)C)nc3ccsc3c2=O)cc1,nt,nt,1.1%,nt,nt,nt
CC(C)Cc1nnc(NC(=O)CCC(=O)N2CCN(c3ccc([N+](=O)[O-])cc3)CC2)s1,-5.4%,nt,1.1%,-12.6%,9.2µM*,-9.6%
O=C(Nc1nccs1)C1=COCCO1,nt,nt,nt,nt,?,6.7%
O=C(Nc1cccc(-c2csc(Nc3cccc(C(F)(F)F)c3)n2)c1)c1cc([N+](=O)[O-])cc(C(F)(F)F)c1,-18.1%,nt,2.9%,-14.9%,2.59µM*,-5.1%
COc1ccc(Nc2ncnc3c2cnn3-c2ccccc2)cc1OC,0.8%,-12.2%,4.3%,5.6%,?,7.8%
COc1ccc(/C=C/C=N/NC(=O)COc2ccc(OC)cc2)cc1,13.1%,22.8%,4.78µM*,19.3%,10.8%,1.0%
Cc1ccc(C(=O)NCc2ccc(F)cc2)cc1NC(=O)c1nsc2ccccc12,nt,nt,-18.1%,nt,nt,nt
SMILES,NPC1 prom act,SMN2 splice enh,FLuc modulator,Rab9 prom act,ELG1 repair inh,ELG1 genotox
O=C(Nc1ccc2c(c1)CCC2)c1cc2ccccc2o1,1.26µM*,12.6µM*,1.35µM*,1.26µM*,?,1.64µM*
O=C(O)c1ccc(N/N=C/C=C/c2ccccc2)cc1,0.316µM*,nt,0.601µM*,0.251µM*,?,?
O=C(OCn1ncc(Cl)c(Cl)c1=O)c1ccc(C(F)(F)F)cc1,-43.8%,19.9%,-9.7%,-50.0%,?,4.8%
COc1ccccc1C(=O)NCCC(=O)NC1CCCCC1C (configuration not stated),0.8%,nt,4.2%,-1.0%,2.0%,-2.5%
O=C(O)/C=C/c1cnn(-c2ccccc2)c1,?,2µM*,1.51µM*,0.447µM*,?,-4.1%
O=C(Nc1ccon1)c1ccc(Br)s1,12.1%,nt,-11.5%,9.3%,10.8%,-3.6%
c1ccc(-c2cnc(CSc3nnc4ccccn34)o2)cc1,1.58µM*,11.2µM*,10.7µM*,1µM*,?,4.11µM*
O=C(COc1ccccc1F)NNC(=O)c1ccc2c(=O)n3c(nc2c1)CCC3,-1.6%,nt,-3.2%,4.0%,13.6%,7.3%
COc1ccc(N2C(S)=C(C#N)C(=O)NC2c2ccc(OC)c(OC)c2)cc1 (configuration not stated),-6.9%,nt,?,-4.7%,6.8%,5.6%
CSc1nc(N)c2ncn([C@@H]3O[C@H](COP(=O)(O)OP(=O)(O)O)[C@H](O)[C@H]3O)c2n1,nt,-4.0%,nt,nt,nt,nt
CCOC(=O)c1nc(Nc2ccc(N3CCC(C)CC3)cc2)c2ccccc2n1,-2.2%,nt,-17.9%,-2.1%,5.8µM*,-11.2%
O=C1NCCN/C1=C\C(=O)c1ccc(Br)cc1,1.26µM*,nt,9.53µM*,1.26µM*,?,10.3µM*
CC(=O)Nc1ccc(C(=O)OCC(=O)c2cccc([N+](=O)[O-])c2)cc1,1.9%,-4.3%,0.7%,-6.9%,7.0%,0.9%
CCN(CC)C(=O)CSc1ncnc2c1nnn2-c1ccc(F)cc1,-1.1%,-9.9%,13.5µM*,-2.5%,6.0%,2.5%
COc1ccc(C2=CC(c3sccc3C)n3nnnc3N2)cc1 (configuration not stated),2.82µM*,19.7%,-10.1%,2.82µM*,?,?
COc1ccccc1CNC(=O)CCCn1c(=O)c2cccn2c2ccccc21,nt,nt,-0.3%,nt,nt,nt
COc1cccc(/C=C2\SC(=S)N(CC3CCCO3)C2=O)c1 (configuration not stated),-2.6%,-19.8%,10.7µM*,-8.2%,?,5.9%
CCc1nn(CC(=O)NCc2ccc(OC)c(OC)c2)c(=O)c2cc3sc(C)cc3n12,nt,-0.4%,-5.5%,nt,nt,nt
COc1ccc(/C=N/Nc2cc(N(C)C)nc(N(C)C)n2)cc1,2.7%,-8.7%,15.1µM*,-4.1%,?,-8.1%
Cc1cc(C(=O)NNc2c(Cl)cccc2Cl)no1,-2.3%,nt,-0.1%,1.1%,-1.1%,1.3%
Cc1cccc(Oc2ccc(Cl)cc2N)c1,14.0%,16.9%,16.9µM*,22.9%,22.1%,2.3%
